IL-1B inflam inh = blocks inflammasome-driven IL-1 beta release. AID 743279. activity change, % at 57.5 µM. hit rate 4.7% among 360,000. THP-1 LPS/ATP IL-1B secretion, AlphaLISA, 16 h; stronger effect = lower value; in the data active = activity change below about -50%; inconclusive = mostly about -30% to -49%
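THP-1 cells pretreated 1 hr with compounds (up to 57.5 uM final), then stimulated with LPS (250 ng/mL final) plus ATP (1.25 mM final); secreted IL-1B measured by AlphaLISA after 16 hr, decreased signal indicating inhibition.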
HT1080 IDH1KD tx = HT-1080 IDH1 knockdown cell toxicity (counter line); HT-1080 IDH1 knockdown viability, ATP luminescence, 48 h; Potency, µM (titrated, usually from 46.1 µM), without a hit: at the top dose activity, negative = toxicity, hits mostly cytotoxic; hit rate 2% among 360,000; AID 686971;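 note: potency is the fitted concentration of half-maximal effect; 0% = DMSO wells and -100% = cell-free medium wells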
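Luminescent ATP read-out (CellTiter-Glo, 10 min at room temperature) after 48 h compound exposure at 37 °C gave viability of IDH1-knockdown HT-1080 cells. Activity was normalised to DMSO and cell-free wells, then fitted as concentration-response curves.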
DT40 TDP1 CPT = DT40-hTDP1 cell growth loss with CPT; Potency, µM (highest dose often 46.2 µM), for the others: top-dose activity change, negative = growth inhibition, actives largely listed as inhibitors; chicken DT40 Tdp1-/-;hTDP1 cells + 20 nM CPT, ATP luminescence, 48 h; hit rate 12% among 420,000; note: potency is the fitted concentration of half-maximal effect; nearly all actives have a fitted effect of over 55% in size
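Cell growth measured by CellTiter-Glo luminescence after a minimum 48 h, 37 C compound exposure with 20 nM CPT in Tdp1-knockout DT40 cells stably expressing hTDP1, seeded 400/well; qHTS titration format.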
DT40 TDP1 no CPT = qHTS for Inhibitors of human tyrosyl-DNA phosphodiesterase 1 (TDP1): qHTS in cells in absence of CPT. DT40 Tdp1-/- hTDP1 cells, no CPT, ATP luminescence, 48 h. Potency, µM (doses to about 46.2 µM), for the others: at the highest dose activity change, negative = growth inhibition, most hits filed as inhibitors. hit rate 15% among 420,000; note: potency is the fitted concentration of half-maximal effect; nearly all actives have a fitted effect of over 55% in size
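A cellular qHTS used chicken DT40 cells lacking endogenous Tdp1 but carrying stably transfected human TDP1. Compounds were applied without camptothecin, and cell growth kinetics were judged by ATP-dependent luminescence after ≥48 hr.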
HT1080-NT tox = kills 2HG-producing HT-1080-NT fibrosarcoma cells | hit rate 1.6% among 360,000 | Potency, µM (doses to about 46.1 µM), inactives show at the top dose activity, negative = less viability, actives largely listed as cytotoxic | HT-1080-NT fibrosarcoma viability, CellTiter-Glo ATP luminescence, 48 h;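 note: NT is the 2HG producing partner of a matched IDH1 knockdown line; potency is the fitted concentration of half-maximal effect; 0% = DMSO-treated cells and -100% = media-only wells without cells; nearly all actives have a fitted effect of over 55% in size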
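Luminescent CellTiter-Glo readout after 48 hours of compound exposure at 37 degrees C defined viability of HT-1080-NT cells. Activity was normalized to DMSO wells and cell-free media wells; concentration-response curves were fitted and assigned curve classes.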
The depositor's hits bear a star; ? = inconclusive; . = not tested or not shown; ! = a repeat was not active; [ ] = dose if it differs, or a comment. Sampled rows, rich in hits. Any-hit rate of the full collection: about 19%. Unless noted, calls come from the whole dose curve; as a rule, active = well fitted curve in the direction sought with a large enough effect; inconclusive = small, poorly fitted or top-dose-only effect, or another doubt; inactive = no such curve, though single readings can be large; an effect the other way counts as inactive or inconclusive. Unless noted, % is set by controls: 0 for no effect and ±100 for the full control effect.

SMILES	IL-1B inflam inh	HT1080 IDH1KD tx	DT40 TDP1 CPT	DT40 TDP1 no CPT	HT1080-NT tox
COc1cccc(CNC(=O)CCc2cn(Cc3ccccc3Cl)c3ccccc23)c1	.	.	?	18µM*	.
Cn1nc(C(F)(F)F)c(-c2ccc(Br)cc2)c1NC(=O)c1cccnc1	3	?	?	13µM*	-28%
CC1(C)C2CCC(CN=C(N)CSS(=O)(=O)O)C1C2 (stereo not drawn)	-58*	-21%	?	?	-7%
Cc1nnc(SCC(=O)c2ccc(Br)cc2)s1	2	11%	-19%	?	3%
Cc1ccc(C2C(=O)c3ccccc3C2=O)cc1	7	9%	3%	-12%	18%
CC(C)(C)OC(=O)NCCCCCNC(=O)c1[nH]cnc1C(=O)Nc1ccon1	48	2%	?	?	0%
CCOC(=O)c1sc2c(c1C)c(=O)n(Cc1ccccc1)c(=O)n2CCN(C)C	-19	-21%	?	-24%	-13%
Cn1c(=O)n(C)c2cc([N+](=O)[O-])c(N3CCN(S(=O)(=O)c4ccc5ccccc5c4)CC3)cc21	?	7%[9.24 µM]	16µM*	?	0%
COc1ccccc1/C=C1/SC(=S)N(CCC(=O)Nc2cccnc2)C1=O	9	2%	?	?	1%
Cc1ccc(/C=C/c2onc(C)c2S(=O)(=O)N2CCC(C(=O)Nc3cc(F)ccc3F)CC2)cc1	.	.	?	-21%	.
COc1ccc(NC(=O)CSc2ncnc3c2cnn3CCc2ccccc2)cc1	0	7%	-28%	-24%	-2%
COc1ccc([C@H]2CC(=O)C=C(c3ccc(F)cc3OCc3ccccc3)C2)cc1OC	?	0%	?	21µM*	-7%
Cc1ccc(NC(=O)/C=C/c2cccs2)c([N+](=O)[O-])c1	-17	-22%	13µM*	23µM*	?
CCOC(=O)CSc1ncc(-c2ccc([N+](=O)[O-])cc2)[nH]1	0	6%	-8%	?	13%
COc1ccc(-c2cc(C(F)(F)F)nc(N3CCCCC3)n2)cc1OC	15	12%	?	?	25%
COc1ccc(C2CC=C(C(C)=O)CN2S(=O)(=O)c2ccc(C)cc2)cc1 (stereo not drawn)	12	5%	?	23µM*	-3%
NC(=S)N=Nc1ccc(O)cc1	0	0%	21µM*	18µM*	-2%
Cc1ccsc1/C=N/NC(=O)c1nnn(-c2nonc2N)c1CSc1ccccc1	6	16%	-25%	16%	?
CC1(C)Cc2c(c(N3CCOCC3)nc3sc(C(=O)Nc4ccc(Cl)cc4)c(N)c23)CO1	-1	15%	?	23µM*	14%
CC(=O)NC(Cc1c[nH]c2ccccc12)C(=O)OCC(=O)N1CCCCCC1 (stereo not drawn)	-5	9%	12%	-19%	8%
Cc1ccc(NC(=S)Nc2ccccn2)cc1C	57	-1%	23µM*	16µM*	15%
Cc1ccccc1-n1cnnc1SCC(=O)Nc1cccnc1Cl	-5	22%	-1%	-13%	6%
CCCCOC(=O)Cn1c(=N)n(CCN2CCOCC2)c2ccccc21	20	10%	9%	-17%	-2%
CN(CCOc1ccccc1)C(=O)c1ccc(OC2CCN(C(=O)C3CC3)CC2)cc1	4	-29%	?	18µM*	?
Cc1ccc(CNc2nc(CN3CCSCC3)nc3ccccc23)o1	.	.	1%[9.04 µM]	?	.
SMILES	IL-1B inflam inh	HT1080 IDH1KD tx	DT40 TDP1 CPT	DT40 TDP1 no CPT	HT1080-NT tox
CN(C)c1ccc(NC(=O)Nc2ccc3c(c2)c(=O)n(C)n3-c2ccccc2)cc1	-24	?	?	21µM*	16µM*
CC1(C)CC(NC(=O)c2cccc(S(=O)(=O)Nc3cccc(Cl)c3)c2)CC(C)(C)N1	-8	-8%	-25%	-3%	-5%
Cc1c(-n2c(SCC(=O)NC(C)C)nc3ccccc3c2=O)c(=O)n(-c2ccccc2)n1C	0	3%	2%	5%	0%
Cc1ccccc1Cn1c(C)nc2ccccc21	-5	?	?	5.8µM*	-21%
Nc1cccc2c1C(=O)N(C(=O)/C=C/c1cccc(Br)c1)C2=O	-75*	?	10µM*	23µM*	?
COn1c(=O)c(-c2cccs2)[n+]([O-])c2ccccc21	0	10%	16µM*	12µM*	4%
Cc1ccc(NC(=O)c2ccc(OCC3CCCO3)cc2)cc1Cl (stereo not drawn)	14	-12%	?	?	-2%
Cc1cccc(C(=O)NCC(c2cccs2)S(=O)(=O)c2cccs2)c1 (stereo not drawn)	.	.	?	15µM*	.
Cc1ccc(C)c(S(=O)(=O)N2CCN(C(=O)Cn3c(=O)cnc4ccccc43)CC2)c1	11	10%	-13%	-1%	0%
O=C(CCCN1C(=O)/C(=C/c2ccccc2OC(F)F)SC1=S)Nc1cccnc1	-85*	-23%	26µM*	13µM*	-1%
COc1ccccc1NC(=O)CSCc1cc(=O)n2ccsc2n1	15	8%	10%	16%	4%
Cn1c(O)c(N=NC(=O)CNC(=O)c2cccnc2)c2ccccc21	1	12%	0%	0%	10%
O=C(NCc1ccco1)c1ccc2c(c1)N(Cc1ccc(Cl)cc1)C(=O)c1ccccc1S2(=O)=O	.	.	?	18µM*	.
O=C(Nc1cccc(-c2ccc(N3CCCCC3)nn2)c1)c1ccco1	-9	-15%	?	13µM*	0%
CC1CCN(C(=O)CSc2c3c(nc4ccc(Cl)cc24)CCCC3)CC1	.	.	21µM*	16µM*	.
CCOc1ccccc1Nc1nnc(SCC(=O)NC2CCS(=O)(=O)C2)s1 (stereo not drawn)	-10	10%	-18%	14%	9%
CC(C)(C)OC(=O)N1CCC(c2c(C(=O)N3CCN(c4ncccn4)CC3)cnn2-c2ccc(F)cc2)CC1	.	.	-4%	-5%	.
Cc1cccc(N2CCN(C(=O)Cn3sc4nc(C)cc(C)c4c3=O)CC2C)c1 (stereo not drawn)	?	?	3.7µM*	4.6µM*	-18%
Cc1cccc(C)c1-n1ncc(C(=O)NCCN2CCOCC2)c1C1CCN(C(=O)OC(C)(C)C)CC1	.	.	-30%	-9%	.
CCC(=O)Nc1cc(-c2cn3cccnc3n2)ccc1OC	.	.	-12%	4%	.
O=C(NNC(=O)c1cccc2ccccc12)c1ccccc1O	83	?	15µM*	?	-11%
Cc1nc2sccn2c1CN1CCC2(CC1)CC2C(=O)Nc1ccc2c(c1)OCO2 (stereo not drawn)	.	.	-2%[9.04 µM]	?	.
COc1ccc([C@H]2N[C@]3(CCCN(CC4CCCCC4)C3=O)[C@H]3C(=O)N(Cc4ccccc4)C(=O)[C@@H]23)cc1	-7	1%	?	21µM*	-3%
